Measurements: PubChem BioAssay
Active and inactive are the calls of the source.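 The calls were made as follows, unless noted: active = visual image review flags a hit and inhibition of aggregation exceeds 20%; inconclusive = visual hit but inhibition at or below 20%; inactive = no hit on visual image review.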

Key:
[1] = inhibitors of TNFa-induced NFkB p65 translocation, primary screen, imaging, HUVEC, MLSMR starter and 10KST1 sets (AID 438;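 active = inhibition above 20% together with a positive visual image hit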;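 also: compound added about 3h40 before a 20 min TNFalpha stimulation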;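 as to inhibition: signal is the nuclear over cytoplasmic p65 intensity ratio per well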); conditions: HUVEC TNFa-induced p65 nuclear translocation; cell count: measured here: nuclei count (cytotoxicity indicator), at 2.08 µM; inhibition: at 2 µM, stronger effect = higher value, 0% TNFa-plus-vehicle, 100% no-TNFa wells
[2] = inhibitors of mutant huntingtin aggregation, primary screen, imaging, exon1htt(103Q)mCFP cells, high-content imaging (AID 483); conditions: exon1htt(103Q)mCFP cell line, aggregate imaging, at 2 µM; inhibition of aggregation: stronger effect = higher value; nuclei count: measured here: cell count, toxicity;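 also: compound exposure lasted 3 days before fixation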;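 as to nuclei count: percent of the per-plate median nuclei count of sample wells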
[3] = inhibitors of E-selectin induction by TNFa, primary screen, imaging, HUVEC, immunofluorescence, MLSMR starter and 10KST1 sets (AID 487;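 active = visually confirmed hit in the image check and inhibition above 20%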;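 as to inhibition: signal is fraction of cell area covered by stained E-selectin grains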;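 as to nuclei count: 100% = median nuclei count of all wells on the same plate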); conditions: HUVEC TNFalpha-induced E-selectin immunofluorescence imaging, at 2 µM; inhibition: stronger effect = higher value; nuclei count: measured here: cell number, toxicity
[4] = molecular target: Voltage-gated potassium channel subunit beta-2 (Rattus norvegicus) (UniProt P62483); assay: KvBeta enzyme negative modulators, primary screen, biochemical, NADPH fluorescence (AID 622;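 active = fluorescence slope higher than the sample average by over 3 SD, cut at about -0.22 in these data, passing the limit was not always enough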;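 also: slope of raw intensity against log time taken from 70 to 1610 s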); conditions: recombinant KvBeta, 4-cyanobenzaldehyde reduction, at 10 µM, stronger effect = higher value
[5] = molecular target: Voltage-gated potassium channel subunit beta-2 (Rattus norvegicus) (UniProt P62483); assay: KvBeta positive modulators, primary screen, biochemical, NADPH fluorescence (AID 623;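 active = NADPH fluorescence slope more negative than the mean of all samples by about 3 SD, 99.7% confidence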;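 also: fluorescence intensity change per second fitted from 20 to 320 s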); conditions: Recombinant KvBeta, NADPH fluorescence decrease slope, 10 min; at 10 µM; stronger effect = lower value
[6] = molecular target: Alpha-2C adrenergic receptor (Homo sapiens) (UniProt P18825); assay: modulators of alpha2C/GIRK thallium flux, primary screen, cell-based, HEK293 alpha2C/GIRK1/2 (AID 624;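 active = fluorescence slope after compound addition differing from the mean of all screened samples at 99.7% confidence, in either direction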;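 also: slope of fluorescence ratio to pre-addition baseline per second over 15 to 24 s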); conditions: thallium flux BTC fluorescence, at 10 µM, actives lie on both sides
[7] = inhibitors of Sendai virus-induced IRF3 signaling, primary screen, TLR/RLR signaling modifier project, cell-based, Sendai virus stimulus, luciferase, 10K MLSCN set (AID 602276;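 active = inhibition at or above 50% at 10 µM; inactive = inhibition below 50%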;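 also: firefly luciferase from ISG56 promoter only with Renilla not read in this screen; 0% = Sendai virus plus DMSO and 100% = medium plus DMSO without virus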); conditions: HEK293 RL24 IRF3 luciferase reporter, at 10 µM, stronger effect = higher value
[8] = inhibitors of poly I:C-induced TLR3 signaling, primary screen, cell-based, poly I:C stimulus, luciferase, 10K MLSCN set (AID 602277;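 active = inhibition of the reporter signal at or above 50%; inactive = inhibition below 50%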); conditions: HEK293-TLR3 RL24 IRF3 luciferase reporter, at 10 µM, stronger effect = higher value

Voltage-gated potassium channel subunit beta-2 (Rattus norvegicus), sequence (P62483 whole entry, looked up): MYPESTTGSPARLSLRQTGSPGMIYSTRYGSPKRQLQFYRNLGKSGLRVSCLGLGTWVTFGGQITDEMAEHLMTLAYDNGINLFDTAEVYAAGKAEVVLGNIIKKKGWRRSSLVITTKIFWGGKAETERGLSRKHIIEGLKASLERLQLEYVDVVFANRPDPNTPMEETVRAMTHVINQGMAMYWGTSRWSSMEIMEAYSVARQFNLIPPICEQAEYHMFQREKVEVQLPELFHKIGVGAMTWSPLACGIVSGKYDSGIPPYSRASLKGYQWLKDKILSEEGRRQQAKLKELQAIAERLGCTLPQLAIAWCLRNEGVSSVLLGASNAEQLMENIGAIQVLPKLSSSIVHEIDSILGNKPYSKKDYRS
Alpha-2C adrenergic receptor (Homo sapiens), sequence (P18825 whole entry, looked up): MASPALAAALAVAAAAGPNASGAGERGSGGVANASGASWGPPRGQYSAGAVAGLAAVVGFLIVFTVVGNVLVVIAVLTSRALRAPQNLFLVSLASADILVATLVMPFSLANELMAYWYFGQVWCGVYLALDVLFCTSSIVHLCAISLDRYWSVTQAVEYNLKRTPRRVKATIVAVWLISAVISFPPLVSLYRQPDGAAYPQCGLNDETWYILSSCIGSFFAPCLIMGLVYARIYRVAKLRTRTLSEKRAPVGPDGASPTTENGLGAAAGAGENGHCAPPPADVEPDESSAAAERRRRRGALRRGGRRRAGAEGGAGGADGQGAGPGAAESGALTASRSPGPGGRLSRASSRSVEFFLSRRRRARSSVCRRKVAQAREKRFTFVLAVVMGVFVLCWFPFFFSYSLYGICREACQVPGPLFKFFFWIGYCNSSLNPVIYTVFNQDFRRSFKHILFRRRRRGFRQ

Row | Structure (SMILES) | cell count [1] | inhibition [1] | inhibition of aggregation [2] | nuclei count [2] [%] | inhibition [3] | nuclei count [3] [%] | fluorescence slope [4] | NADPH fluorescence slope [5] | slope [6] | inhibition [7] | inhibition [8]
1 | Cn1nnnc1SCC(=O)NC1CCCCC1 | 228 | 3.4% (inactive) | 20% (inactive) | 84.3 | -0.8% (inactive) | 79.2 | -0.432 (inactive) | 4.4e-07 (inactive) | 0.00705 (inactive) | 5.19% (inactive) | 19.8% (inactive)
2 | COc1ccc(C2CC(c3ccco3)n3ncnc3N2)cc1 (stereo not drawn) | 458 | 6% (inactive) | -19.3% (inactive) | 59.7 | -21.1% (inactive) | 96.4 | -0.4 (inactive) | -6.8e-05 (inactive) | 0.00517 (inactive) | 9.66% (inactive) | 39.2% (inactive)
3 | Nc1nc(Nc2cccc3ccccc23)nc(C2CCCC2=O)n1 (stereo not drawn) | 349 | 1.8% (inactive) | -7% (inactive) | 97.3 | -38.8% (inactive) | 109 | -0.312 (inactive) | -7e-05 (inactive) | 0.00598 (inactive) | 4.53% (inactive) | 13.8% (inactive)
4 | c1ccc(OCc2nc3ccccc3[nH]2)cc1 | 443 | -6.5% (inactive) | 9.8% (inactive) | 75.8 | -77.6% (inactive) | 132 | -0.392 (inactive) | -5.8e-05 (inactive) | 0.00568 (inactive) | -47.4% (inactive) | -118% (inactive)
5 | CCOC(=O)N1CCN(C(=O)c2csc3c2CCCCC3)CC1 | 775 | -27.2% (inactive) | 15.1% (inactive) | 121 | -86% (inactive) | 106 | -0.311 (inactive) | 1.7e-05 (inactive) | 0.00586 (inactive) | -2.32% (inactive) | 9.33% (inactive)
6 | O=C(c1ccc(COc2c(F)c(F)c(F)c(F)c2F)o1)N1CCOCC1 | 701 | 2.8% (inactive) | 26.7% (inactive) | 79.8 | -25% (inactive) | 105 | -0.58 (inactive) | -3.8e-05 (inactive) | 0.0055 (inactive) | 10.5% (inactive) | 33.9% (inactive)
7 | CC(=O)c1cn(CC(=O)NCc2ccc3c(c2)OCO3)c2ccccc12 | 326 | -2.1% (inactive) | -11.9% (inactive) | 108 | -24.5% (inactive) | 107 | -0.534 (inactive) | -9.1e-05 (inactive) | 0.00566 (inactive) | 11.9% (inactive) | 9.83% (inactive)
8 | CCc1nnc(NC(=O)CSc2nnc(CSc3nc(C)cc(C)n3)n2CC)s1 | 424 | -5% (inactive) | -13.6% (inactive) | 128 | -40.7% (inactive) | 129 | -0.37 (inactive) | 8.3e-06 (inactive) | 0.00824 (inactive) | -5.81% (inactive) | -12.1% (inactive)
9 | COc1ccc2[nH]c(=O)c(CN(C(=O)c3cccnc3)c3ccccc3OC)cc2c1 | 466 | -3.3% (inactive) | -3% (inactive) | 114 | -19.8% (inactive) | 113 | -0.449 (inactive) | 1.5e-05 (inactive) | 0.00765 (inactive) | 12.5% (inactive) | 22.6% (inactive)
10 | O=S(=O)(NCc1cn2ccccc2n1)c1cc(F)ccc1F | 282 | 4.3% (inactive) | 19.7% (inactive) | 78.5 | 9.5% (inactive) | 88.5 | -0.287 (inactive) | -5.3e-05 (inactive) | 0.00441 (inactive) | -0.696% (inactive) | 8.79% (inactive)
11 | Cc1ccc(C(c2nnnn2CCC(C)C)N2CCN(C)CC2)cc1 (stereo not drawn) | 417 | 1% (inactive) | 8.9% (inactive) | 73.1 | -73.9% (inactive) | 108 | -0.598 (inactive) | -4.8e-05 (inactive) | 0.00252 (inactive) | 13.9% (inactive) | -3.3% (inactive)
12 | COc1ccc(-c2ccc(-c3noc(-c4cccs4)n3)c(OC)n2)cc1 | 391 | 6.8% (inactive) | 20.7% (inactive) | 95.6 | -18.2% (inactive) | 102 | -0.0459 (active) | -6.5e-07 (inactive) | 0.00541 (inactive) | -28.9% (inactive) | -86.9% (inactive)
13 | COc1ccc(S(=O)(=O)N(C)C2CCN(C)CC2)cc1 | 843 | -2.3% (inactive) | -6.3% (inactive) | 128 | -73.5% (inactive) | 114 | -0.548 (inactive) | -5.5e-05 (inactive) | 0.00699 (inactive) | 7.34% (inactive) | 43.8% (inactive)
14 | CC(C)Cn1c(N)c(C(=O)NCCN2CCOCC2)c2nc3ccccc3nc21 | 440 | -2.8% (inactive) | -15.6% (inactive) | 101 | -37.1% (inactive) | 81.3 | -0.0147 (inactive) | -9e-06 (inactive) | 0.00559 (inactive) | 19.1% (inactive) | 19.8% (inactive)
15 | CC1(C)NC(=O)N(CC(O)CN2CCCCC2)C1=O (stereo not drawn) | 658 | 1.6% (inactive) | 10.5% (inactive) | 93.2 | 36.5% (inactive) | 109 | -0.47 (inactive) | -1.7e-06 (inactive) | 0.00522 (inactive) | -4.08% (inactive) | -0.921% (inactive)
16 | c1ccc(Cn2nnc3c(N4CCCCCC4)ncnc32)cc1 | 525 | -4.2% (inactive) | 35.8% (inactive) | 76.5 | -63.4% (inactive) | 95.6 | -0.55 (inactive) | -2.5e-05 (inactive) | 0.0062 (inactive) | -20.2% (inactive) | -76.6% (inactive)
17 | CC1CCN(C(=O)CSCC(=O)Nc2nc(-c3cccs3)cs2)CC1 | 734 | -3.4% (inactive) | 17.8% (inactive) | 94.3 | -38.7% (inactive) | 114 | -0.495 (inactive) | -1.9e-05 (inactive) | 0.00893 (inactive) | 4.81% (inactive) | -0.513% (inactive)
18 | Cc1cccc(-c2c3c(=O)n(C)c(=O)n(C)c3cn2-c2ccc(O)cc2)c1 | 363 | -2.8% (inactive) | 30.8% (inactive) | 90.3 | -49.7% (inactive) | 98.7 | -0.579 (inactive) | -2.6e-05 (inactive) | 0.00566 (inactive) | 6.51% (inactive) | 17.1% (inactive)
19 | CC(C)C(C(=O)Nc1ccc2c(c1)OCCO2)N1C(=O)c2ccccc2C1=O (stereo not drawn) | 552 | -4.3% (inactive) | 7% (inactive) | 104 | -63.7% (inactive) | 147 | -0.3 (inactive) | 1.8e-07 (inactive) | 0.00511 (inactive) | 2.16% (inactive) | 12.8% (inactive)
20 | Cc1cc(C)cc(OCC(=O)NC2=NCCS2)c1 | 311 | -11.8% (inactive) | 2.3% (inactive) | 165 | -76% (inactive) | 115 | -0.573 (inactive) | 1.2e-05 (inactive) | 0.00659 (inactive) | -3.94% (inactive) | -24% (inactive)
21 | COc1ccc(C2C3=C(OC(C)=O)c4ccccc4C3=Nc3c2c(=O)n(C)c(=O)n3C)cc1 (stereo not drawn) | 657 | 0.2% (inactive) | -0.9% (inactive) | 103 | -72.4% (inactive) | 116 | -0.41 (inactive) | -3.9e-05 (inactive) | 0.00537 (inactive) | 12.9% (inactive) | 12.4% (inactive)
22 | O=C(Cn1cnc2c(cnn2-c2ccccc2)c1=O)NCCc1ccccc1 | 441 | 3.5% (inactive) | -9.4% (inactive) | 112 | -25% (inactive) | 113 | -0.535 (inactive) | -6.8e-07 (inactive) | 0.00728 (inactive) | 10.8% (inactive) | 17.4% (inactive)
23 | Cc1cc(NC(=O)CSc2nc3c(c(=O)n2Cc2ccccc2)SC(C)C3)no1 (stereo not drawn) | 554 | 8% (inactive) | -16.2% (inactive) | 77.3 | 15.8% (inactive) | 86.8 | -0.417 (inactive) | -6.8e-05 (inactive) | 0.00456 (inactive) | -14.3% (inactive) | -5.37% (inactive)
24 | COc1ccc(-n2ccnc2SCC(=O)NCc2ccc3c(c2)OCO3)cc1 | 495 | 0.2% (inactive) | -17.1% (inactive) | 110 | -80% (inactive) | 123 | -0.596 (inactive) | -2.8e-06 (inactive) | 0.006 (inactive) | 11.9% (inactive) | 32.1% (inactive)
25 | CN1/C(=C\C(=O)Nc2cccnc2)c2ccccc2CC1(C)C | 360 | -5% (inactive) | -8.4% (inactive) | 91.1 | -31.3% (inactive) | 117 | -0.401 (inactive) | -4.2e-05 (inactive) | 0.00677 (inactive) | 18.7% (inactive) | 19.4% (inactive)
26 | CCOc1ccc(S(=O)(=O)N2CCN(c3ccc(C)cc3C)CC2)cc1 | 821 | 5.7% (inactive) | -66.1% (inactive) | 98.4 | -30.7% (inactive) | 110 | -0.578 (inactive) | -2.7e-05 (inactive) | 0.00897 (inactive) | -5.26% (inactive) | 11.7% (inactive)
27 | O=C(Nc1ccncc1)C1c2ccccc2Oc2ccccc21 | 722 | 2.8% (inactive) | 1.3% (inactive) | 90.9 | 19.9% (inactive) | 102 | -0.201 (inactive) | -1e-05 (inactive) | 0.0059 (inactive) | 12.2% (inactive) | 17.7% (inactive)
28 | COc1cccc(N(C(C)=O)c2nc(C)cc(C)c2C#N)c1 | 278 | 13.4% (inactive) | -28.3% (inactive) | 113 | -47.7% (inactive) | 102 | -0.557 (inactive) | -1.8e-05 (inactive) | 0.00529 (inactive) | 17.6% (inactive) | 28.7% (inactive)
